Where “and” joins values, the source holds several entries; their conditions need not be identical. Equal values may be shown once. Results filed as inconclusive are left out. Entries that show only a call come without a potency. Where a structure was tested more than once in an assay, its records may differ in their call. Calls of active or inactive are those of the source. Unless noted, the call rests on the fitted dose curve; in most records, active means well fitted curve in the direction sought with a large enough effect in the repeat runs; inconclusive means weak or mixed curves; inactive means no such curve, though single readings can be large; an effect the other way counts as inactive or inconclusive.
Experiments:
[1] = qHTS assay for small molecule agonists of the p53 signaling pathway (AID 651631; calls by dose curve; further: nearly all actives have a fitted effect of over 15% in size; further: potency means the concentration at half of the fitted maximal effect)
How it was run: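 Quantitative high-throughput format: 4,000 p53RE-bla HCT-116 cells/well, 5 h pre-incubation, 16 h compound exposure at 37 °C, 2 h room-temperature substrate step, fluorescence intensity measured.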

[2] = qHTS assay for small molecule agonists of the p53 signaling pathway - cell viability (AID 651633; calls by dose curve; further: nearly all actives have a fitted effect of over 30% in size; further: potency means the concentration at half of the fitted maximal effect)
How it was run: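 p53RE-bla cells were treated with compound for 16 hours at 37 C. Cytotoxicity was then measured as CellTiter-Glo luminescence after 30 min at room temperature.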

[3] = qHTS assay for small molecules that induce genotoxicity in human embryonic kidney cells expressing luciferase-tagged ATAD5 - cell viability (AID 651634; calls by dose curve; further: nearly all actives have a fitted effect of over 25% in size; further: potency means the concentration at half of the fitted maximal effect)
How it was run: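 15.5 hr compound or vehicle exposure of HEK293T cells expressing luciferase-tagged ATAD5 at 37C; live-cell protease activity is read by fluorescence after 30 min of CellTiter-Fluor.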

[4] = qHTS assay for small molecule disruptors of the mitochondrial membrane potential - cell viability (AID 720634; calls by dose curve; further: nearly all actives have a fitted effect of over 20% in size; further: potency means the concentration at half of the fitted maximal effect)
How it was run: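 In this qHTS format, HepG2 cells plated overnight were pinned with compound, incubated 1 hr, and assayed for ATP luminescence with CellTiter-Glo after m-MPI dye addition.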

[5] = qHTS assay for small molecule disruptors of the mitochondrial membrane potential (AID 720635); further: potency means the concentration at half of the fitted maximal effect
How it was run: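 HepG2 cells exposed to compound 1 hr at 37C, then Mito-MPS dye 30 min. Ratio read of aggregate (540/590 nm) versus monomer (490/535 nm) fluorescence.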

[6] = qHTS assay to test for compound auto fluorescence at 590 nm (red) in HepG2 cells (AID 720674)
How it was run: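 HepG2 cells, 2,000 per well in MEM with 10% FBS, attached overnight at 37 C, then got 23 nL compound or DMSO. After 1 hr at 37 C, 5% CO2, red fluorescence was read at 540/590 nm against Rose Bengal sodium as reference.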

[7] = qHTS assay to test for compound auto fluorescence at 460 nm (blue) in HEK293 cells (AID 720678)
How it was run: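 Measured: blue fluorescence (Ex 405/Em 460 nm) of compound-treated HEK293 cells, incubated overnight at 37C with 5% CO2 and scaled to triamterene equivalents.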

[8] = qHTS assay to test for compound auto fluorescence at 590 nm (red) in HEK293 cells (AID 720679)
How it was run: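 Using HEK293 cells at 2,000 per well, the screen added 23 nL of each compound after cell attachment and incubated overnight (37C, 5% CO2). The plate reader then captured red-label fluorescence, Ex/Em 540/590nm.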

[9] = qHTS assay for small molecules that induce genotoxicity in human embryonic kidney cells expressing luciferase-tagged ATAD5 (AID 651632); further: nearly all actives have a fitted effect of over 15% in size
How it was run: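 Concentration-response screen for ATAD5 upregulation in HEK293T luciferase reporter cells; 16 hr treatment at 37C, then luminescence after 30 min with Amplite at room temperature.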

[10] = qHTS assay to test for compound auto fluorescence at 535 nm (green) in HepG2 cells (AID 720675)

SMILES	Potency [1]	Potency [2]	Potency [3]	Potency [4]	Potency [5]	outcome [6]	outcome [7]	outcome [8]	outcome [9]	outcome [10]
Nc1ccc(-c2ccc(N)c(Cl)c2)cc1Cl	9.74 µM (active) and 12.8 µM (active) and 21.7 µM (active)	54.8 µM (active) and inactive	54.8 µM (active) and 57 µM (active) and 54.5 µM (active)	27.4 µM (active) and 50.8 µM (active) and 34.4 µM (active)	5.48 µM (active) and 16.1 µM (active) and 8.63 µM (active)	inactive	inactive	inactive		
CCCCCC[n+]1ccccc1		inactive	inactive	inactive	61.7 µM (active) and inactive	inactive	inactive	inactive	inactive	inactive
O=[N+]([O-])c1ccccc1O	inactive	inactive	inactive	inactive	inactive	inactive	inactive	inactive		
CCCCCCCCCCCCCC[P+](CCCCCC)(CCCCCC)CCCCCC		15.4 µM (active) and 19.5 µM (active) and inactive	27.4 µM (active) and 24.5 µM (active)	30.8 µM (active) and 24.5 µM (active) and 1.72 µM (active)	434 nM (active) and 616 nM (active) and 273 nM (active)	inactive	inactive	inactive	inactive	inactive
COP(=O)(OC)C(O)C(Cl)(Cl)Cl (stereo unspecified)	inactive	inactive	inactive	inactive	inactive	inactive	inactive	inactive		inactive
Nc1ccccc1	inactive	inactive	inactive	inactive	inactive	inactive	inactive	inactive		
CCOP(=S)(OCC)Oc1ccc2c(C)c(Cl)c(=O)oc2c1	inactive	inactive	inactive	inactive and 24.3 µM (active)	19.5 µM (active) and 61.1 µM (active)	inactive	inactive	inactive		
C1CCC(NC2CCCCC2)CC1	inactive	inactive	inactive	inactive	inactive	inactive	inactive	inactive		inactive
Nc1ccc(-c2ccc(N)cc2)cc1	inactive	inactive	inactive	inactive		inactive	inactive	inactive		
COCC(=O)N(c1c(C)cccc1C)C(C)C(=O)OC (stereo unspecified)	inactive	inactive	inactive	inactive	inactive	inactive	inactive	inactive		inactive
N#CS	inactive	inactive	inactive	inactive	inactive	inactive	inactive	inactive		
CCNc1nc(Cl)nc(NCC)n1	inactive	inactive	inactive	inactive	inactive	inactive	inactive	inactive		inactive
C[C@]12CCC(=O)C=C1CC[C@@H]1[C@@H]2CC[C@]2(C)C(=O)CC[C@@H]12	inactive	inactive	inactive	inactive	inactive	inactive	inactive	inactive		inactive
COc1ccc(N)cc1	inactive	inactive	inactive	inactive	inactive	inactive	inactive	inactive		inactive
O=P1(N(CCCl)CCCl)NCCCO1 (stereo unspecified)	inactive	inactive	inactive	inactive	inactive	inactive	inactive	inactive		
O=C(O)c1nc(Cl)ccc1Cl	inactive	inactive	inactive	inactive	inactive	inactive	inactive	inactive		inactive
CCCCCCCCCCCC(=O)O		inactive	inactive	inactive	inactive	inactive	inactive	inactive	inactive	
Oc1ccccc1-c1ccccc1	inactive	inactive	inactive	inactive	21.7 µM (active) [middle of 4 runs]	inactive	inactive	inactive		inactive
O=C(O)C(Cl)(Cl)Cl	inactive	inactive	inactive	inactive	inactive	inactive	inactive	inactive	inactive	
CNC	inactive	inactive		inactive	inactive	inactive	inactive	inactive		
CC(=O)[O][Hg][c]1ccccc1	596 nM (active) and 762 nM (active) and 1.22 µM (active)	473 nM (active) and 382 nM (active) and 386 nM (active)	1.68 µM (active) and 606 nM (active) and 1.37 µM (active)	5.31 µM (active) and 1.21 µM (active) and 2.43 µM (active)	4.73 µM (active) and 1.08 µM (active) and 1.93 µM (active)	inactive	inactive	inactive		inactive
CCCC[n+]1cccc(C)c1	inactive	inactive	inactive	inactive	inactive	inactive	inactive	inactive		
O=C(O)CC(O)(CC(=O)O)C(=O)O	inactive	inactive	inactive	inactive	inactive	inactive	inactive	inactive		
CCCCCCCCCCCCCCCCn1cc[n+](C)c1	inactive	27.9 µM (active) and 69.2 µM (active) and 30.7 µM (active)			17.6 µM (active) and inactive and 17.4 µM (active)	inactive	inactive	inactive		inactive
Cc1cc(-c2ccc(N)c(C)c2)ccc1N	inactive	inactive	inactive	inactive	inactive	inactive	inactive	inactive	inactive	inactive
Cc1cc(Cl)ccc1OCC(=O)O	inactive	inactive	inactive	inactive	inactive	inactive	inactive	inactive	inactive	inactive
CC[n+]1ccccc1		inactive	inactive	inactive	inactive	inactive	inactive	inactive	inactive	
CCC(=O)C(CC(C)N(C)C)(c1ccccc1)c1ccccc1 (stereo unspecified)	inactive	inactive	inactive	inactive	inactive	inactive	inactive	inactive		
CCCC[N+]1(C)CCCC1	inactive	inactive	inactive	inactive	inactive	inactive	inactive	inactive	inactive	
